{"source": "PubChem BioAssay (NCI)", "note": "The panel holds about 83,000 compounds, 20% with a hit somewhere; the sample as a whole holds those more often.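 Growth was measured after 48 h exposure to one concentration of compound in 96-well plates. Values under 10 count as active.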 Calls of active or inactive are those of the source."}
{"system": "NCI-H23 lung", "assay": "NCI-60 one-dose screen, 48 h (100 = growth as untreated, 0 = no growth, -100 = all killed)", "settings": "10 µM unless noted", "protocol": "Growth inhibition of the NCI-H23 human Non-Small Cell Lung tumor cell line is measured as a screen for anti-cancer activity. Cells are grown in 96 well plates and exposed to the test compound for 48 hours. Compounds are tested at a single concentration, which is 10^-5 M for most compounds. The reported endpoint is percent growth (GI% or GIPRCNT), where numbers from 0 - 100% represent growth inhibition, and numbers from -100% - 0 represent cell death. For example, a value of 40 represents 60% growth inhibition. A value of 0 means no net growth occurred over the course of the experiment. A value of -40 indicates 40% of cells at the beginning of the experiment died by the end of the experiment. A value of -100 means all cells are dead at the end of the experiment.\nNCI-60 Human Tumor Cell Lines Screen was performed using the standard one-dose NCI protocol, which is described in more detail at https://dtp.cancer.gov/discovery_development/nci-60/default.htm.\nCompounds with GIPRCNT values below 10 were considered active. Activity score was based on GIPRCNT using the following formula: […]\nScore is 0 for GIPRCNT values of 100 or above, 50 for GIPRCNT values of 0, and 100 for GIPRCNT values of -100."}
{"smiles": "C[S+]1C=Cc2ccccc2C1c1ccc(Cl)cc1", "note": "(stereo not given)", "growth": "83.7% (inactive)"}
{"smiles": "CC[C@H](C)[C@H](NC(=O)c1nccn1C)C(=O)N(C)[C@H](C[C@@H](OC(C)=O)c1nc(C(=O)N[C@@H](Cc2ccccc2)C[C@H](C)C(=O)OC)cs1)C(C)C", "growth": "29.8% (inactive)"}
{"smiles": "NC(=Nc1ccccc1)N[N+](=O)[O-]", "growth": "93.7% (inactive)"}
{"smiles": "Cc1ccc2c(C(C[N+](=O)[O-])c3cccs3)c(-c3ccccc3)[nH]c2c1", "note": "(stereo not given)", "growth": "38.4% (inactive)"}
{"smiles": "CCC(=O)Nc1ccc(Cl)c(Cl)c1", "growth": "96.5% (inactive)"}
{"smiles": "OCc1ccc2c(c1)OCO2", "growth": "95.8% (inactive)"}
{"smiles": "NC(=O)c1c(Br)n(C2OC(CO)C(O)C2O)c2ncnc(N)c12", "note": "(stereo not given)", "growth": "9.8% (active)"}
{"smiles": "CCC(O)(CN)c1ccccc1", "note": "(stereo not given)", "growth": "101% (inactive)"}
{"smiles": "COC(=O)[C@@]1(O)C[C@H]2O[C@]1(C)n1c3ccccc3c3c4c(c5c6ccccc6n2c5c31)C(=O)NC4", "growth": "-43% (active)"}
{"smiles": "C/C(Cc1ccc(Cl)cc1)=C(\\c1ccc(OCCN2CCOCC2)cc1)c1ccc(OC(=O)Cc2ccccc2)cc1", "growth": "92.9% (inactive)"}
{"smiles": "O=C1Nc2ccccc2C2c3cccn3-c3ccccc3CN12", "note": "(stereo not given)", "growth": "70.6% (inactive)"}
{"smiles": "O=C(Nc1ccc(Br)cc1)c1cc(Br)cc(Br)c1O", "growth": "-14.1% (active)"}
{"smiles": "CCOC(=O)N1CC1", "growth": "107% (inactive)"}
{"smiles": "Fc1ccc(C2=CCNCC2)cc1", "growth": "50.2% (inactive)"}
{"smiles": "CC[C@H](NC(=O)[C@H]1CCCCN1C)C(=O)N(C)[C@H](C[C@@H](OC(C)=O)c1nc(C(=O)N[C@@H](Cc2ccccc2)C[C@H](C)C(=O)O)cs1)C(C)C", "growth": "23% (inactive)"}
{"smiles": "CCC1CC(O)c2c(O)c3c(c(O)c2C1O)C(=O)c1cccc(O)c1C3=O", "note": "(stereo not given) (tested in a mixture with another compound)", "growth": "-75.9% (active)"}
{"smiles": "CCOC(=S)S[C@H]1C[C@@H]2[C@H](CC[C@]3(C)C(=O)CC[C@@H]23)[C@@]2(C)CCC(=O)C=C12", "growth": "101% (inactive)"}
{"smiles": "CC1=C(CNO)C2=C(C)C3(CC3)[C@@](C)(O)C(=O)C2=C1", "growth": "-24.8% (active)"}
{"smiles": "COc1ccc2c(c1)c(-c1nc(-c3cn(C)c4ncccc34)cs1)cn2CCN1CCOCC1", "growth": "40.2% (inactive)"}
{"smiles": "Oc1c(CCl)cc(Cl)cc1CCl", "growth": "100% (inactive)"}
{"smiles": "O=C(Nc1ccc([N+](=O)[O-])cc1)C(Cl)(Cl)Cl", "growth": "96.5% (inactive)"}
{"smiles": "O=C(O)C(Cl)(Cl)C(F)(F)F", "growth": "100% (inactive)"}
{"smiles": "CCCCC1(CCC)C(=O)NC(=S)NC1=O", "growth": "100% (inactive)"}
{"smiles": "CC[C@H](C)[C@H](NC(=O)NC(C)(C)C)C(=O)N(C)[C@H](C[C@@H](OC(C)=O)c1nc(C(=O)N[C@@H](Cc2ccccc2)C[C@H](C)C(=O)OC)cs1)C(C)C", "growth": "24.1% (inactive)"}
{"smiles": "COc1cc(/C=N/C2=C(C#N)C(c3ccco3)c3c(c4cc(C)ccc4oc3=O)O2)cc(OC)c1OC", "note": "(stereo not given)", "growth": "95.1% (inactive)"}
{"smiles": "COc1cc2c(c(OC)c1OC)-c1ccc([O-])c(=O)cc1[C@@H](NC(C)=O)CC2.COc1cc2c(c(OC)c1OC)-c1ccc([O-])c(=O)cc1[C@@H](NC(C)=O)CC2.[Cu+2]", "growth": "27.1% (inactive)"}
{"smiles": "Nc1ccc2c(c1)Cc1cc(Br)ccc1-2", "growth": "90.5% (inactive)"}
{"smiles": "CNC(=O)Oc1ccc(N(C)C)cc1C(C)C", "growth": "103% (inactive)"}
{"smiles": "O=C1C=C2C(=CCOC2O)O1", "note": "(stereo not given)", "growth": "60.4% (inactive)"}
{"smiles": "COc1ccc(NC([Se])=NC23CC4CC(CC(C4)C2)C3)cc1", "growth": "-23% (active)"}
{"smiles": "CC[C@H](C)[C@H](NC(=O)[C@H]1CCCCN1C)C(=O)N(C)[C@H](C[C@@H](OC(C)=O)c1nc(C(=O)N[C@@H](Cc2ccccc2)C[C@H](C)C(=O)OC)cs1)C(C)C", "growth": "11.8% (inactive)"}
{"smiles": "Clc1ccc(COC(Cn2ccnc2)c2ccc(Cl)cc2Cl)cc1", "note": "(stereo not given)", "growth": "54.2% (inactive)"}
{"smiles": "C[C@@]1(CCCCCCCCCc2ccc(O)cc2)C[C@]2(C)OC(=O)C[C@@H]2OO1", "growth": "99.4% (inactive)"}
{"smiles": "C=CC[Se]C(=O)c1ccccc1OC(C)=O", "growth": "-21.6% (active)"}
{"smiles": "CC[C@H](C)[C@H](NC(=O)[C@H]1CCCCN1C)C(=O)N(C)[C@H](CCc1nc(C(=O)N[C@@H](Cc2ccccc2)C[C@H](C)C(=O)OC)cs1)C(C)C", "growth": "31% (inactive)"}
{"smiles": "CCOP(=O)(Nc1ccc2c(c1)/C(=N/NC(N)=S)c1ccccc1-2)OCC", "growth": "99% (inactive)"}
{"smiles": "CN(CCCCN(C)CCOS(C)(=O)=O)CCOS(C)(=O)=O", "growth": "84% (inactive)"}
{"smiles": "O=C(Nc1ccc(Cl)cc1)Nc1nccs1", "growth": "50.5% (inactive)"}
{"smiles": "COC(=O)[C@@H](C)C[C@H](Cc1ccccc1)NC(=O)c1nc([C@@H](C[C@H](C(C)C)N(C)C(=O)[C@@H](NC(=O)[C@H]2CCCCN2C)C(C)C)OC(C)=O)sc1C", "growth": "35% (inactive)"}
{"smiles": "Cc1cccc(N2CCN(C(C)C#N)CC2)c1", "note": "(stereo not given)", "growth": "97.6% (inactive)"}
